Test results reported in ChEMBL document CHEMBL1157539, “Thousands of chemical starting points for antimalarial lead identification” (Nature, 2010).

Each compound was assayed on Plasmodium falciparum (assay: GSK_TCMDC: Inhibition of Plasmodium falciparum 3D7 in whole red blood cells, using parasite LDH activity as an index of growth. Test compounds present at 2uM).
Format: functional

Compound | Inhibition [%]
O=C(/C=C/c1ccc(Cl)c(Cl)c1)N1CCC(CN2CCC(Cc3nc4ccccc4[nH]3)CC2)CC1 | 100
CCc1cc(NC(=O)Nc2ccnc3ccccc23)ccc1OC.Cl | 85
COc1cc2nc(NCC3CCN(C(=O)c4ccc(-c5ccc(C(=O)N(C)C)cc5C)cc4)CC3)nc(N)c2cc1OC | 100
N#CCOc1c(C2CCN(CCCCNC(=O)c3ccc(-c4ccc(C(F)(F)F)cc4)cc3)CC2)ccc2c1CCCC2 | 97
Oc1ccc(-c2cc(-c3ccc(O)cc3)nc(-c3ccccc3)n2)cc1 | 96
O=C(Nc1ccc(-c2nc3ccccc3[nH]2)cc1)C1CCCN(CC2CC2)C1 (stereo not given) | 89
CCc1c[nH]c2c(N3CCCC3=O)cc(C(=O)N[C@@H](Cc3ccccc3)[C@H](O)CNC(C)(C)c3cccc(OC)c3)cc12 | 93
Cc1[nH]c(C)c(-c2ccc(OCc3cccc(C(F)(F)F)c3)nc2)c(=O)c1Br | 99
Cn1c(NC(=O)CCCCCNC(=O)c2ccc(O)c(-c3ccc(Cl)c(Cl)c3)c2)nc2ccccc21 | 100
O=C(O)C(F)(F)F.Oc1ccc(-c2nc3c(N4CCN(Cc5ccccc5)CC4)cccc3n2C2CCNCC2)cc1 | 85
O=C(C=Cc1ccc(Cl)c(Cl)c1)NCCCCCN1CCC(CCCNS(=O)(=O)c2cccc(C(F)(F)F)c2)CC1 | 100
CCCN1CCC(c2c[nH]c3ccc(NC(=O)Nc4cccc(Cl)c4Cl)cc23)CC1 | 100
CNCCNCc1cccc(-c2ccc(-c3nc4cc(C(F)(F)F)ccc4[nH]3)s2)c1.O=C(O)C(F)(F)F | 98
NC(=O)c1cccc(C(=O)Nc2cccc(-c3csc(-c4nc5ccccc5[nH]4)c3)c2)c1 | 100
Cc1nc(-c2cccc(C(F)(F)F)c2)n2nc(Nc3ccc(OCCN4CCCC4)cc3)ncc12 | 99
COc1ccc(CCN(C)CCOc2ccc(NC(=O)c3ccc([N+](=O)[O-])c4c(=O)c5ccccc5[nH]c34)cc2)cc1OC | 91
Br.Oc1ccc(CCNCCCCCCNCCc2ccc(Cl)c3ccccc23)cc1O | 99
CC(C)(C)CCN1CCC(NC(=O)c2ccc(-c3cccc(C(F)(F)F)c3)s2)CC1.O=C(O)C(F)(F)F | 93

Compound | Inhibition [%]
Cc1cc(=O)c(-c2ccc(Oc3ccc(C(F)(F)F)cc3)cc2)c(C)n1O | 94
Cc1ccc(O)cc1Nc1ccnc2ccc(-c3cccc(CNCCN(C)C)c3)cc12 | 100
COc1cc(NC(=O)C(c2ccc(Cl)cc2)C(C)C)cc(OC)c1OC (stereo not given) | 100
CCNc1cc(C(=O)N[C@@H](Cc2ccccc2Cl)[C@H](O)CNC(C)CCCC(C)C)cc(N2CCCCS2(=O)=O)c1.Cl (stereo not given in full) | 97
Cc1ccc(CN2CCCN(Cc3cccc(C(=O)Nc4ccc(C(C)(C)C)cc4)c3)CC2)s1.O=C(O)C(F)(F)F | 85
O=C(Nc1ccc(C(F)(F)F)cc1)NC1CCN(c2ccnc3cc(Cl)ccc23)C1.O=C(O)C(F)(F)F (stereo not given) | 100
CC(C)NCc1cccc(-c2ccc(NC(=O)c3ccc(F)cc3)cc2)c1.O=C(O)C(F)(F)F | 92
CCNCc1ccc(-c2cccc(-c3nc4ccccc4[nH]3)c2)cc1.O=C(O)C(F)(F)F | 100
N#Cc1ccc(CN2CCC(Oc3ccc(NC(=O)c4ccccc4)cc3Cl)CC2)cc1.O=C(O)C(F)(F)F | 84
CN(C)Cc1c(O)ccc2[nH]c(-c3ccc(OC(F)(F)F)cc3)nc12 | 100
Cn1nccc1C(=O)NCCNCc1cccc(-c2cccc(-c3nc4cc(F)ccc4[nH]3)c2)c1.O=C(O)C(F)(F)F | 100
COc1ccc2[nH]c(/C=C/c3cccc4ccc(C)nc34)nc2c1 | 98
Cc1nc2sccn2c1C(=O)NCCc1ccccc1Cl | 96
Cc1cc(NC(=O)c2coc3cc(F)c(N4CC(C)N(C)C(C)C4)cc23)cnc1-c1ccc(C#N)cc1.Cl (stereo not given) | 99
O=C(N[C@H]1CCN(Cc2ccc(OC3CCN(Cc4ccccc4)CC3)cc2)C1)c1ccc(Cl)c(Cl)c1.O=C(O)C(F)(F)F | 90
COc1ccc(-c2cccc(NC(=O)c3cccc(F)c3)c2)cc1CN1CCCN(C)CC1.O=C(O)C(F)(F)F | 100
CCN(CCCN1CCCCC1)c1cc(C)nc(Nc2cccc(C(F)(F)F)c2C)n1.O=C(O)C(F)(F)F | 99
